About 83,000 compounds went through this panel and 20% of them were active in at least one assay; those are over-represented in the sample as a whole.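 Step 1: grow cells in 96-well plates. Step 2: add test compound at a single concentration. Step 3: incubate 48 h. Step 4: record percent growth.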 Active and inactive are the calls of the source. The calls were made as follows: active = growth percent below 10; inactive = the rest.
test system: A549/ATCC NSCLC; assay: NCI-60 one-dose screen, 48 h (100 = growth as untreated, 0 = no growth, -100 = all killed); conditions: 10 µM unless noted

Row | Structure (SMILES) | growth
1 | CCN(CC)S(=O)(=O)c1ccc2[nH]c(=O)cc(C(=O)Nc3ccc(OC)cc3OC)c2c1 | 110% (inactive)
2 | COc1ccc(/C=C/C(=O)OCC(=O)NNC(=O)c2ccccc2)cc1OC | 99.2% (inactive)
3 | COc1ncc(-c2ccc3ncnc(Nc4cccc(Cl)c4)c3c2)cc1N(S(C)(=O)=O)S(C)(=O)=O | 47.9% (inactive)
4 | Cc1c(C(=O)NCc2ccccc2)[n+](=O)c2cc(F)ccc2n1[O-] | 109% (inactive)
5 | COc1cc(Br)c(OC)cc1Br | 95.6% (inactive)
6 | CN1CCN(CCCOc2ccc3nc(Nc4ccc(C(F)(F)F)c(Cl)c4)ccc3c2)CC1 | 3.9% (active)
7 | CC(=O)c1cc(C(=O)c2ccc3c(c2)Sc2ccccc2N3)c2cc(C)ccn12 | 14.5% (inactive)
8 | Cc1cc(C(=O)O)c(N)c(C)n1 | 108% (inactive)
9 | c1ccc2c(c1)Oc1ccccc1C2C1c2ccccc2Oc2ccccc21 | 88.3% (inactive)
10 | CC/C=C\C[C@H](O)C/C=C1/C(=O)C(Cl)=C[C@@H]1C/C=C\CCCC(=O)O | 100% (inactive)
11 | O=C(Nc1ccc(I)cc1)c1cc([N+](=O)[O-])ccc1O | 44.1% (inactive)
12 | O=C(CSc1nc(-c2ccc(Cl)cc2)cn1-c1ccc(Cl)cc1)c1ccc(Br)cc1 | 59.2% (inactive)
13 | N#CC1=C(N)n2nc(-c3ccncc3)nc2NC1c1cccc2ccccc12 (stereo unspecified) | 92.4% (inactive)
14 | Cc1ccc2nc(-c3c(CCCO)noc3N)[nH]c(=O)c2c1 | 101% (inactive)
15 | COc1ccc(/C(=N\O)c2cc(OC)c(OC)c(OC)c2)c(OC)c1N | 43.2% (inactive)
16 | CCOc1ccc(/C=C/C=N/NC(N)=S)cc1 | 86.1% (inactive)
17 | C=C1C(=O)O[C@H]2[C@H]1CC/C(COC(=O)NCCc1cccc(OC)c1)=C\CC[C@@]1(C)O[C@@H]21 | 79.2% (inactive)
18 | Cc1c(C2=NNC(c3ccc4c(c3)OCO4)C2)[n+]([O-])c2ccccc2[n+]1[O-] (stereo unspecified) | 109% (inactive)
19 | O=S(=O)(NCCCNc1cc(-c2cn(-c3ccccc3)nc2-c2cccc(O)c2)ccn1)c1ccc(Br)cc1 | 17.4% (inactive)

Row | Structure (SMILES) | growth
20 | COc1cccc2nc(Nc3ccc(NC(=O)c4ccc5ncccc5c4)cc3)ccc12 | 78.1% (inactive)
21 | COc1ncc(-c2ccc3ncnc(Nc4cccc(Cl)c4)c3c2)cc1NS(=O)(=O)CCN1CCOCC1 | -4.57% (active)
22 | O=C(OCCCCOC(=O)n1cnc2ccccc21)n1cnc2ccccc21 | 92.5% (inactive)
23 | Cc1cc(C)c2c(=O)[nH]c(SCC(=O)Nc3cccc(S(=O)(=O)N(C)C)c3)nc2n1 | 95% (inactive)
24 | Cc1ccc(S(=O)(=O)OCC(=O)Nc2ccc(C(=O)O)c(O)c2)cc1 | 101% (inactive)
25 | CN(C)c1nc(N)c(N=O)c(N)n1 | 109% (inactive)
26 | Cc1nc2scc(-c3ccccc3)n2c(=O)c1CCO | 93.6% (inactive)
27 | Cc1ccc2c(c1)C(C)Cc1c(ncnc1-n1cnc3ccccc31)N2C (stereo unspecified) | 31% (inactive)
28 | O=S(=O)(NCCNc1cc(-c2cn(-c3ccccc3)nc2-c2ccccc2)ccn1)c1cccc2ccccc12 | 42.3% (inactive)
29 | CCCCCCOc1ccc(C2(Cl)c3ccccc3N(C)c3ccccc32)cc1 | 47.1% (inactive)
30 | CN(C)C1CCC(NC2=CC(=O)C=CC2=O)CC1 (stereo unspecified) | 106% (inactive)
31 | CC(=O)N1Cc2ccccc2C(C)Cc2cc(Cl)ccc21 (stereo unspecified) | 96.5% (inactive)
32 | NC(N)=NC(N)=Nc1ccccc1-c1ccccc1 | 105% (inactive)
33 | Cc1oc2ncnc(Nc3ccccc3)c2c1C(=O)NCCO | 98.1% (inactive)
34 | Cc1cc(NC(=O)COC(=O)c2sc3cc(F)ccc3c2Cl)no1 | 103% (inactive)
35 | CC1(C)OC2COC3(C(=O)O)OC(C)(C)OC3C2O1 (stereo unspecified) | 95.5% (inactive)
36 | C/C(=C\c1csc(C)n1)[C@@H]1C[C@@H]2O[C@]2(C)CCC[C@H](C)[C@H](O)[C@@H](C)C(=O)C(C)(C)[C@@H](O)CC(=O)N1 | -79.8% (active)
37 | COc1cc2c(cc1OCCCCn1c(-c3cc(=O)c4ccccc4o3)nc3ccccc31)N=C[C@@H]1CCCN1C2=O | 90.5% (inactive)
38 | COc1cc(-c2csc(NC(=O)c3cc(C(F)(F)F)cc(C(F)(F)F)c3)n2)cc(OC)c1OC | 26.3% (inactive)

test system: 786-0 renal; assay: as above; conditions: 10 µM unless noted

Row | Structure (SMILES) | growth
39 | CCN(CC)S(=O)(=O)c1ccc2[nH]c(=O)cc(C(=O)Nc3ccc(OC)cc3OC)c2c1 | 107% (inactive)
40 | COc1ccc(/C=C/C(=O)OCC(=O)NNC(=O)c2ccccc2)cc1OC | 99.8% (inactive)
41 | COc1ncc(-c2ccc3ncnc(Nc4cccc(Cl)c4)c3c2)cc1N(S(C)(=O)=O)S(C)(=O)=O | 79.5% (inactive)
42 | Cc1c(C(=O)NCc2ccccc2)[n+](=O)c2cc(F)ccc2n1[O-] | 101% (inactive)
43 | COc1cc(Br)c(OC)cc1Br | 105% (inactive)
44 | CN1CCN(CCCOc2ccc3nc(Nc4ccc(C(F)(F)F)c(Cl)c4)ccc3c2)CC1 | -60.9% (active)
45 | CC(=O)c1cc(C(=O)c2ccc3c(c2)Sc2ccccc2N3)c2cc(C)ccn12 | 9.68% (active)
46 | Cc1cc(C(=O)O)c(N)c(C)n1 | 104% (inactive)
47 | c1ccc2c(c1)Oc1ccccc1C2C1c2ccccc2Oc2ccccc21 | 94.1% (inactive)
48 | CC/C=C\C[C@H](O)C/C=C1/C(=O)C(Cl)=C[C@@H]1C/C=C\CCCC(=O)O | 75.2% (inactive)
49 | O=C(Nc1ccc(I)cc1)c1cc([N+](=O)[O-])ccc1O | 39.6% (inactive)
50 | O=C(CSc1nc(-c2ccc(Cl)cc2)cn1-c1ccc(Cl)cc1)c1ccc(Br)cc1 | 34.7% (inactive)
51 | N#CC1=C(N)n2nc(-c3ccncc3)nc2NC1c1cccc2ccccc12 (stereo unspecified) | 88% (inactive)
52 | Cc1ccc2nc(-c3c(CCCO)noc3N)[nH]c(=O)c2c1 | 98.6% (inactive)
53 | COc1ccc(/C(=N\O)c2cc(OC)c(OC)c(OC)c2)c(OC)c1N | 34.7% (inactive)
54 | CCOc1ccc(/C=C/C=N/NC(N)=S)cc1 | 56% (inactive)
55 | C=C1C(=O)O[C@H]2[C@H]1CC/C(COC(=O)NCCc1cccc(OC)c1)=C\CC[C@@]1(C)O[C@@H]21 | 5.24% (active)
56 | Cc1c(C2=NNC(c3ccc4c(c3)OCO4)C2)[n+]([O-])c2ccccc2[n+]1[O-] (stereo unspecified) | 106% (inactive)
57 | O=S(=O)(NCCCNc1cc(-c2cn(-c3ccccc3)nc2-c2cccc(O)c2)ccn1)c1ccc(Br)cc1 | -9.38% (active)

Row | Structure (SMILES) | growth
58 | COc1cccc2nc(Nc3ccc(NC(=O)c4ccc5ncccc5c4)cc3)ccc12 | 42.7% (inactive)
59 | COc1ncc(-c2ccc3ncnc(Nc4cccc(Cl)c4)c3c2)cc1NS(=O)(=O)CCN1CCOCC1 | 10.5% (inactive)
60 | O=C(OCCCCOC(=O)n1cnc2ccccc21)n1cnc2ccccc21 | 105% (inactive)
61 | Cc1cc(C)c2c(=O)[nH]c(SCC(=O)Nc3cccc(S(=O)(=O)N(C)C)c3)nc2n1 | 93.2% (inactive)
62 | Cc1ccc(S(=O)(=O)OCC(=O)Nc2ccc(C(=O)O)c(O)c2)cc1 | 108% (inactive)
63 | CN(C)c1nc(N)c(N=O)c(N)n1 | 106% (inactive)
64 | Cc1nc2scc(-c3ccccc3)n2c(=O)c1CCO | 106% (inactive)
65 | Cc1ccc2c(c1)C(C)Cc1c(ncnc1-n1cnc3ccccc31)N2C (stereo unspecified) | 30.9% (inactive)
66 | O=S(=O)(NCCNc1cc(-c2cn(-c3ccccc3)nc2-c2ccccc2)ccn1)c1cccc2ccccc12 | 49.7% (inactive)
67 | CCCCCCOc1ccc(C2(Cl)c3ccccc3N(C)c3ccccc32)cc1 | 47.2% (inactive)
68 | CN(C)C1CCC(NC2=CC(=O)C=CC2=O)CC1 (stereo unspecified) | 121% (inactive)
69 | CC(=O)N1Cc2ccccc2C(C)Cc2cc(Cl)ccc21 (stereo unspecified) | 95.9% (inactive)
70 | NC(N)=NC(N)=Nc1ccccc1-c1ccccc1 | 106% (inactive)
71 | Cc1oc2ncnc(Nc3ccccc3)c2c1C(=O)NCCO | 98.7% (inactive)
72 | Cc1cc(NC(=O)COC(=O)c2sc3cc(F)ccc3c2Cl)no1 | 101% (inactive)
73 | CC1(C)OC2COC3(C(=O)O)OC(C)(C)OC3C2O1 (stereo unspecified) | 104% (inactive)
74 | C/C(=C\c1csc(C)n1)[C@@H]1C[C@@H]2O[C@]2(C)CCC[C@H](C)[C@H](O)[C@@H](C)C(=O)C(C)(C)[C@@H](O)CC(=O)N1 | -22.5% (active)
75 | COc1cc2c(cc1OCCCCn1c(-c3cc(=O)c4ccccc4o3)nc3ccccc31)N=C[C@@H]1CCCN1C2=O | 108% (inactive)
76 | COc1cc(-c2csc(NC(=O)c3cc(C(F)(F)F)cc(C(F)(F)F)c3)n2)cc(OC)c1OC | 41.6% (inactive)
